Rows were chosen to be rich in hits. Some 7.2% of all compounds tested hit in one or more screens of this group.
3T3 cytotox: NIH 3T3 cell cytotoxicity. NIH 3T3 viability, CellTiter-Glo ATP luminescence, 48-72 h. Potency, µM (doses to about 96.7 µM), for the others: at the highest dose activity change, negative = cytotoxicity, actives largely listed as inhibitors. 94,000 tested, 4.3% active. AID 1345082; further: on the % scale 0 is the no-effect control and ±100 the full control effect; nearly all actives have a fitted effect of over 55% in size
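ATP-dependent luminescence (CellTiter-Glo) served as the viability signal for NIH 3T3 cells treated with compound for 48 or 72 hr at 37 °C.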
hNpr1 antagonist: human Npr1 receptor antagonism. HEK293 hNpr1 GloSensor cGMP, ANP-stimulated luminescence. Potency, µM (series often up to 46.3 µM), for inactives: at the top dose activity change, negative = inhibition, usual class: inhibitors. 76,000 tested, 1.6% active; calls by dose curve; further: on the % scale 0 is the no-effect control and ±100 the full control effect; nearly all actives have a fitted effect of over 60% in size
Target sequence (P16066 whole entry, looked up): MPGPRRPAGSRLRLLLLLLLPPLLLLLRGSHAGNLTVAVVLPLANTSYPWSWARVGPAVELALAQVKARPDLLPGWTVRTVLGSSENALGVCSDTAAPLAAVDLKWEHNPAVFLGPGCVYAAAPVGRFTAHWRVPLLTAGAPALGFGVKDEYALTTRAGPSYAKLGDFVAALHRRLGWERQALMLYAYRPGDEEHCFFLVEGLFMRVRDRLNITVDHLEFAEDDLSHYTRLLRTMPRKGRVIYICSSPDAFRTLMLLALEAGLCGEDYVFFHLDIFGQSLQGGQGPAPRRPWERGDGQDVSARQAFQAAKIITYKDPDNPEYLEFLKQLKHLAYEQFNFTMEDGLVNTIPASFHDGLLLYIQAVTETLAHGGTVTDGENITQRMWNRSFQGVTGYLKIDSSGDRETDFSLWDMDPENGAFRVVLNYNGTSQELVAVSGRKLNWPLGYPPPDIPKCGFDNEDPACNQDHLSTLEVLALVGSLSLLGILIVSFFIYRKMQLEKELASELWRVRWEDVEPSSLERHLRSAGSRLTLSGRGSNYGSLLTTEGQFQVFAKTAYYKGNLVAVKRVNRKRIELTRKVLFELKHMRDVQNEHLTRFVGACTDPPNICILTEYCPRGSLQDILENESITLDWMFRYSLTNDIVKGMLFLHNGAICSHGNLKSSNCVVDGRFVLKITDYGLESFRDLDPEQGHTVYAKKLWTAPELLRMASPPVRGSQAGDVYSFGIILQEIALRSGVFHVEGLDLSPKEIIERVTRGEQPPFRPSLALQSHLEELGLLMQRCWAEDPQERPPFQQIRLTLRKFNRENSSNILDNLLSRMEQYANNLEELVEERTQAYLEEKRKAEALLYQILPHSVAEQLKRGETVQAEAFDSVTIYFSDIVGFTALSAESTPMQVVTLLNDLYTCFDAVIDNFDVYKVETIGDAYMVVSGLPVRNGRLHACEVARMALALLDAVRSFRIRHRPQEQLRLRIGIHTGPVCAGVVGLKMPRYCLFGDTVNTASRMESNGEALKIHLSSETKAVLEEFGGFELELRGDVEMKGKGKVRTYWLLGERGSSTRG
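HEK293 cells stably expressing human Npr1 and cGMP GloSensor pGS-40F, loaded 2 h with 2% GloSensor reagent, given compound 30 min at room temperature. Luminescence read before and 20 min after 0.1 nM hNppA.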
Luciferase inh: blocks purified firefly luciferase enzyme activity; P08659; purified P. pyralis luciferase, luminescence, biochemical; Potency, µM (doses to about 115 µM), hits mostly inhibitors; 76,000 tested, 2.5% active; AID 1347043; further: on the % scale 0 is the no-effect control and ±100 the full control effect; nearly all actives have a fitted effect of over 65% in size
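Inhibitors were tested against purified firefly luciferase in a biochemical, low-substrate format (both substrates at 10uM) and luminescence measured with a CCD imager.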
HEK293 viab: cell viability loss counter-screen; HEK-293-SNCA-luc viability, GF-AFC fluorescence, 24 h; Potency, µM (top dose mostly 57.1 µM), for inactives: top-dose activity change, negative = cytotoxicity, actives largely listed as cytotoxic; 150,000 tested, 0.12% active; AID 1671193;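 further: 0% = DMSO-treated cells and -100% = medium-only wells without cells; nearly all actives have a fitted effect of over 30% in size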
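HEK-293-SNCA-luc cells (1500/well) plated 24 h, then exposed 24 h to a dilution series; GF-AFC added 30 min at 37C, fluorescence 405/540 nm; normalised to medium-only and DMSO wells, Hill fit.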
HEK cytotox: HEK 293 cell cytotoxicity. 94,000 tested, 6.6% active. Potency, µM (doses to about 115 µM), inactives show at the top dose activity change, negative = cytotoxicity, usual class: inhibitors. HEK 293 viability, ATP luminescence (CellTiter-Glo), 48-72 h; further: on the % scale 0 is the no-effect control and ±100 the full control effect; nearly all actives have a fitted effect of over 60% in size
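HEK 293 cells at 250 cells/well were exposed to compounds by pintool transfer for 48 or 72 hr at 37 degree Celsius, 5% CO2. Viability was read as ATP-coupled luminescence with CellTiter-Glo after 10 min at room temperature.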
SNCA expr inh: reduces expression of the alpha-synuclein gene; AID 1671194; 140,000 tested, 0.17% active; Potency, µM (doses to about 57.2 µM), without a hit: at the highest dose activity change, negative = inhibition, actives largely listed as inhibitors; HEK-293 SNCA-luciferase knock-in, luminescence, 24 h;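 further: plate controls were DMSO cells for no effect and cell-free wells for full effect; nearly all actives have a fitted effect of over 45% in size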
NPR1 antag cnf: hNpr1 antagonism, confirmation assay | HEK293 hNpr1 cGMP GloSensor luminescence, ANP-stimulated | AID 1347044 | Potency, µM (highest dose often 57.6 µM), for inactives: top-dose activity change, negative = inhibition, usual class: inhibitors | 1,400 tested, 76% active | shares compounds with hNpr1 antagonist; calls by dose curve; further: nearly all actives have a fitted effect of over 70% in size
Npr2 selectivity: selectivity test of Npr1 antagonists against human Npr2; shares compounds with hNpr1 antagonist; HEK293 hNpr2 GloSensor cGMP luminescence, CNP-stimulated; Potency, µM (titrated, usually from 57.6 µM), inactives show top-dose activity change, negative = inhibition, most hits filed as inhibitors; 1,400 tested, 67% active; AID 1347046; calls by dose curve; further: nearly all actives have a fitted effect of over 70% in size
FLuc counter: counter-screen for Npr1 antagonists: firefly luciferase inhibitors; Potency, µM (series often up to 57.6 µM), for inactives: at the highest dose activity change, negative = inhibition, most hits filed as inhibitors; shares compounds with hNpr1 antagonist; purified FLuc enzyme, luminescence, Km substrate; 1,400 tested, 0.7% active; further: 0% is about no effect
GloSensor ctrl: reduces cGMP signal in GloSensor control cells; shares compounds with hNpr1 antagonist; HEK293 GloSensor cGMP, SNP-stimulated, luminescence; Potency, µM (series often up to 57.6 µM), without a hit: top-dose activity change, negative = inhibition, hits mostly inhibitors; 1,400 tested, 69% active; AID 1347051; calls by dose curve; further: on the % scale 0 is the no-effect control and ±100 the full control effect; nearly all actives have a fitted effect of over 70% in size
* hit, by the source's call; i = inactive; ? = inconclusive; / = not tested or not shown; ! = repeats disagree; [ ] = dose if it differs, or a comment. Unless noted, the call rests on the fitted dose curve; in most records, active means well fitted curve in the direction sought with a large enough effect; inconclusive means small, poorly fitted or top-dose-only effect, or another doubt; inactive means no such curve, though single readings can be large; an effect the other way counts as inactive or inconclusive. Potency means the concentration at half of the fitted maximal effect.

SMILES	3T3 cytotox	hNpr1 antagonist	Luciferase inh	HEK293 viab	HEK cytotox	SNCA expr inh	NPR1 antag cnf	Npr2 selectivity	FLuc counter	GloSensor ctrl
COCCNc1ncccc1-c1noc([C@@H]2CCCN2Cc2ccco2)n1	-16%[138 µM]	1%[70.6 µM]	i	-8%[87.6 µM]	-15%[172 µM]	-21%[87.6 µM]	/	/	/	/
COc1ccc(Cl)cc1NC(=O)Cn1c(N2CCC(C)CC2)nc(C)cc1=O	?	11µM*	i	11%	45µM*	-27%	19µM*	19µM*	1%	15µM*
c1cncc(CN2CC[C@H](c3nc4ccccc4[nH]3)C2)c1	-14%[230 µM]	-11%[70.6 µM]	i	7%[87.6 µM]	?	36%[87.6 µM]	/	/	/	/
COc1ccc(C2Cn3nnc(C(=O)N4CCN(C(=O)c5sccc5C)CC4)c3CO2)cc1 (configuration not stated)	-8%	?	i	-11%	?	-24%	22µM*	27µM*	1%	22µM*
CC(C)NC(=O)N1CCNc2cnc(Nc3cccc(C(F)(F)F)c3)nc2C1	40µM*	13µM*	i	?	35µM*	?	18µM*	22µM*	-1%[86.2 µM]	16µM*
NS(=O)(=O)c1ccsc1C(=O)N1CCCC2(CCNCC2)CC1	-7%	1%	i	-17%	0%	?	/	/	/	/
Cc1cc(C)c(CNC(=O)c2nc(-c3cccc(N4CCOCC4)c3)cc3[nH]ccc23)c(=O)[nH]1	?	0%	i	-23%	?	13%	/	/	/	/
O=C(C1CCCN1C(=O)C1CCCC1)N1CCC(N2Cc3cccn3C2=O)CC1 (configuration not stated)	-4%	/	/	-15%	i	12%	/	/	/	/
COC[C@@H]1CN(CCCc2ccccc2)C[C@H]1C(N)=O	-15%	11%	i	15%	-23%	-3%	/	/	/	/
COc1cccc(-c2noc(CC3CCN(C(=O)CCc4ccccc4)CC3)n2)c1	?	13µM*	i	-3%	?	12%	27µM*	24µM*	-7%	24µM*
Cc1cc(=O)n(CC(=O)Nc2ccccc2C)c(N2CCc3ccccc3C2)n1	?	?	i	?	?	?	?	-22%	2%	-27%
COCCN1CCCC[C@]2(C[C@H](CO)[C@H](c3ccccc3)N2C(=O)c2ccc(OC)cc2)C1=O	?	/	/	/	-1%	/	/	/	/	/
O=[S+]([O-])(Nc1ccccc1)c1ccc2c(c1)OCCN(Cc1ccncc1)C2	?	?	i	2%[87.6 µM]	?	-24%[87.6 µM]	40µM*	35µM*	-2%[86.2 µM]	31µM*
COc1ccc(-c2noc([C@@H]3C[C@H](NS(=O)(=O)c4ccc5ccccc5c4)CN3C)n2)cc1	?	20µM*	i	-21%	?	18%	24µM*	24µM*	?	19µM*
O=C(c1ccc(-c2noc(C3CC3)n2)cc1)N1CCC2(CCOCC2)CC1	?	-3%	i	-10%	-22%	0%	/	/	/	/
